This is part of a sample that, as a whole, favours compounds with a hit. Of some 83,000 tested, about 20% had one in any assay.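 Results are percent growth after 48 hours of single-concentration exposure. 100 means growth as in untreated cells, lower positive values show inhibition; negative values down to -100 show cell death.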 Unmarked numbers belong to inactive results. Activity calls are given as the source filed them. How the source made its calls: active means growth percent below 10; inactive means the rest.

The results in this text go back to PubChem BioAssay (NCI).

Holding throughout (assay): NCI-60 one-dose screen, 48 h (100 = growth as untreated, 0 = no growth, -100 = all killed)
Settings in all cases: 10 µM

Assay [1] deals with T-47D breast.
Assay [2] has as its system BT-549 breast.
In assay [3] the test system is MDA-MB-435 melanoma.
The test system of assay [4] is SW-620 colon.
The test system of assay [5] is MCF7 breast.
Assay [6] relates to HCT-116 colon.
Assay [7] concerns HCC-2998 colon.
Assay [8] has as its system KM12 colon.

For the molecule `Cc1ccc(N=Nc2ccccc2)cc1`, the growth in assay [1] is 88.2%; in assay [2] it was 90%; in assay [3], 101%; in assay [4], 102%; in assay [5] it was 98.3%; in assay [6], 78.4%. Besides, the figures for the growth in assay [7] and in assay [8] were 103% and 93.8%, respectively.
Consider `COc1ccc(-c2cc(-c3ccc(Cl)cc3)nc(SCCCCCCC(=O)NO)n2)cc1OC`, for which the growth was 36.1% in assay [1]; 79.6% in assay [2]; 69.1% in assay [3]; 46.3% in assay [4]; 24.6% in assay [5]; 41.8% in assay [6]. Moreover, the figures for the growth in assay [7] and in assay [8] were 80.3% and 69.4%, respectively.
Consider `CCN(CC)CCCC(C)Nc1c2ccc(Cl)cc2nc2ccc(OC)cc12` (stereo unspecified), for which the growth in assay [1] is 14%; in assay [2], 56.2%; in assay [3], -18.9% (active); in assay [4] it was -19.1% (active); in assay [5], -11.6% (active); in assay [6] it was 12.3%. In addition, the growth in assay [7] is 15.3%; in assay [8], 22.1%.
As to `CC(C)N(CCOc1cccc(-c2nc3sccn3c2-c2ccnc(S(C)(=O)=O)n2)c1)C(C)C`, the growth is 88.3% in assay [1]; 128% in assay [2]; 86.1% in assay [3]; 67.1% in assay [4]; 54.4% in assay [5]; 44.9% in assay [6]. Besides, the growth was 95.9% in assay [7] and 87.8% in assay [8].
For `Brc1ccc2c(c1)-c1ccccc1C1=NCCN12`, the growth was -0.518% (active) in assay [1]; 11% in assay [2]; 1.68% (active) in assay [3]; -34.3% (active) in assay [4]; -5.53% (active) in assay [5]; -12.6% (active) in assay [6]. The growth in assay [7] was 13.5%; in assay [8], 10.9%.
On to `O=S(=O)(O)c1cccc(Nc2ccc3ccccc3c2)c1`, for which the growth in assay [1] is 89.9%; in assay [2], 98.4%; in assay [3] it was 106%; in assay [4] it was 93.2%; in assay [5] it was 99.5%; in assay [6], 90.5%. For the same molecule, the growth in assay [7] is 104%; in assay [8] it was 90.6%.
With `Cc1ccc(S(=O)(=O)N/N=C2\CCCc3ccccc32)cc1`, the growth in assay [1] is 94%; in assay [2], 115%; in assay [3], 101%; in assay [4], 101%; in assay [5], 92.1%; in assay [6] it was 114%. Besides, the growth was 108% in assay [7] and 111% in assay [8].
`Nc1nc(-c2cccnc2)nc2c1sc(=S)n2-c1ccccc1`: the growth in assay [1] is 90.8%; in assay [2], 101%; in assay [3] it was 111%; in assay [4], 104%; in assay [5], 94.4%; in assay [6], 70.7%. Moreover, the growth is 105% in assay [7] and 99% in assay [8].
Regarding `O=c1c(Br)ccc(Br)cc1Br`, the growth in assay [1] is -44.1% (active); in assay [2] it was 98.4%; in assay [3], -40.1% (active); in assay [4], -46.5% (active); in assay [5], -22.6% (active); in assay [6], -88.1% (active). Further, the growth in assay [8] is -47% (active).
With `Cc1cc(CSc2ccccc2C(=O)N2CC=C(c3ccccc3)CC2)on1`, the growth in assay [1] is 75.5%; in assay [2], 101%; in assay [3], 98%; in assay [4], 97.6%; in assay [5], 94.9%; in assay [6] it was 93.1%. The results for the growth in assay [7] and in assay [8] were 93.3% and 97.2%, respectively.
On to `O=C(COc1cccc(/C=C2\CSc3ccccc3C2=O)c1)c1ccc(Cl)cc1`, for which the growth in assay [1] was 57.8%; in assay [2], -77.5% (active); in assay [3], -14.8% (active); in assay [4] it was -100% (active); in assay [5] it was -89.2% (active); in assay [6], -57.8% (active). For the same molecule, the growth in assay [8] is -80.3% (active).
Take `C=CCn1c(SCC(=O)Nc2ccc(C(=O)/C=C/c3ccc(Cl)cc3)cc2)nnc1-c1cc(-c2ccccc2)nc2ccccc12`: the growth in assay [1] is 84.6%; in assay [2] it was 64.2%; in assay [3] it was 77.9%; in assay [4] it was 5.4% (active); in assay [5], 12.2%; in assay [6], -22.9% (active). Further, the growth in assay [8] was 76.5%.
`COc1ccc2c(c1)C(CC(=O)NN)CCC2` (stereo unspecified): the growth was 105% in assay [1]; 103% in assay [2]; 103% in assay [3]; 106% in assay [4]; 95.6% in assay [5]; 104% in assay [6]. For the same molecule, in assay [8], the growth is 105%.
For `COc1cc(C)ccc1Oc1nc(Nc2ccc(N3CCOCC3)cc2)ncc1NC(=O)Nc1cc(C(F)(F)F)cc(C(F)(F)F)c1`, the growth in assay [1] was 81.9%; in assay [2] it was 78.3%; in assay [3], 81.5%; in assay [4] it was 82.6%; in assay [5] it was 69.3%; in assay [6] it was 22.6%. Moreover, the growth was 101% in assay [7] and 63.5% in assay [8].
As to `COc1cc(-c2csc(NC(=O)Nc3ccc(Cl)c(C(F)(F)F)c3)n2)cc(OC)c1OC`, the growth is -9.38% (active) in assay [1]; -13% (active) in assay [2]; -7.7% (active) in assay [3]; 18.1% in assay [4]; -9.68% (active) in assay [5]; -19.6% (active) in assay [6]. The growth is 21.4% in assay [7] and 9.25% (active) in assay [8].
